Laboratory results published in the supplement of paper PMC10849652.
Targets with a hit are over-represented here; the source holds about 7,900 in all. About 0.6% of all pairs of compound and target were hits.

These targets were tested with Cn1cc(-c2ccc3nnc(C(F)(F)c4ccc5ncccc5c4)n3n2)cn1 (assay: log2 fold change, soluble protein after heating vs DMSO (PISA); higher = thermal stabilisation; K562 cells, 10 uM, 30 min; active = over 0.2 and 3.5 SD of the protein, either way, in both replicates (recomputed)).
Method in brief: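 Thermal stability values are relative to control samples and come from duplicates. They are expressed as log2 fold changes. For measurement, K562 cells (2×10^6 cells/mL) received 10 μM compound for 30 min, and aliquots were heated for 3 min over 48°C-58°C, pooled, and extracted at 4°C in PBS with 0.5% NP-40. Soluble protein, the supernatant after 21,000xg for 90 min, was quantified by TMTpro 16plex LC-MS/MS with equalised channel sums.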

Sequence of UniProt P51795 (P51795 whole entry, looked up): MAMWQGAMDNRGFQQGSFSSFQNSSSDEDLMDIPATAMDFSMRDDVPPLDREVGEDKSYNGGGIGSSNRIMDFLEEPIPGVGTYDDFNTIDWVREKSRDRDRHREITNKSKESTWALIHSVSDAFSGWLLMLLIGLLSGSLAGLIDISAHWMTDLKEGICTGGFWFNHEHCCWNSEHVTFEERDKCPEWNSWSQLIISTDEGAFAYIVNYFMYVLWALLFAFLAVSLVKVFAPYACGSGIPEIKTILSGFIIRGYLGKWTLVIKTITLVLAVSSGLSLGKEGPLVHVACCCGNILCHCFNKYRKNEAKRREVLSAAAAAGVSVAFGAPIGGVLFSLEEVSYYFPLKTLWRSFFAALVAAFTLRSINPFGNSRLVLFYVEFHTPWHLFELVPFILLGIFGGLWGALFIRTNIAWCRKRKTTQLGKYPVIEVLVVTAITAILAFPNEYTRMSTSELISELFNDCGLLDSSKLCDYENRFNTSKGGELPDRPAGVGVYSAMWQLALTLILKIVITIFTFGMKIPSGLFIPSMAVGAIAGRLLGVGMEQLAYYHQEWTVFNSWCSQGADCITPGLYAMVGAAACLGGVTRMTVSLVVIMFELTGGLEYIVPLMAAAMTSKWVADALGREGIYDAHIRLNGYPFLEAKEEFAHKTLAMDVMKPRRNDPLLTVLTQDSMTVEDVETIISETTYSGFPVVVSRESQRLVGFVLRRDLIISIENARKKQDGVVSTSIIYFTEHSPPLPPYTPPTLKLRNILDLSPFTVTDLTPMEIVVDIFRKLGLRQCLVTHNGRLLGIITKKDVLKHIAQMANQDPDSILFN
Sequence of UniProt Q9H257 (Q9H257 whole entry, looked up): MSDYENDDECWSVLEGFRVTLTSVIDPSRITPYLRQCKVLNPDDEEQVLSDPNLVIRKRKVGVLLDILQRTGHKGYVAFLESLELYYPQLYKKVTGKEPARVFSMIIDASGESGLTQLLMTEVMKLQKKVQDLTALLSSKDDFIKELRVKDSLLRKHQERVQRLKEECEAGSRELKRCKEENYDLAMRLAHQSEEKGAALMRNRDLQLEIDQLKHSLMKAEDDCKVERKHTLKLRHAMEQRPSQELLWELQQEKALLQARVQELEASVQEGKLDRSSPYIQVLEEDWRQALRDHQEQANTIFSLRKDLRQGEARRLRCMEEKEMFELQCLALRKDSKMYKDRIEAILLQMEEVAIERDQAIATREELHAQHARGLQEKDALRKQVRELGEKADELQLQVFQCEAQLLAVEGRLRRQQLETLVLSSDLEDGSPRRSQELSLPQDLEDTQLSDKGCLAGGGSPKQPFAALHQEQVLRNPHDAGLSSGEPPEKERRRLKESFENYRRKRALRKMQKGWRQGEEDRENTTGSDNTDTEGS
Sequence of UniProt Q9UBY8 (Q9UBY8 whole entry, looked up): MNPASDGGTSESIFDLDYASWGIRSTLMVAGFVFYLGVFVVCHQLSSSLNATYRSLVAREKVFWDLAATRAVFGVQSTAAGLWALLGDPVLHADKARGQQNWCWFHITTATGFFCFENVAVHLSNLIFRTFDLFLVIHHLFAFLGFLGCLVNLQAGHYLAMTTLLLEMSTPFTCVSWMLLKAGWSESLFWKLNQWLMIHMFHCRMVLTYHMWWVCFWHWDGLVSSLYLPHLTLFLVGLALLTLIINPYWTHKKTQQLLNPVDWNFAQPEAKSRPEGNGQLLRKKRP
Sequence of UniProt Q9UHN6 (Q9UHN6 whole entry, looked up): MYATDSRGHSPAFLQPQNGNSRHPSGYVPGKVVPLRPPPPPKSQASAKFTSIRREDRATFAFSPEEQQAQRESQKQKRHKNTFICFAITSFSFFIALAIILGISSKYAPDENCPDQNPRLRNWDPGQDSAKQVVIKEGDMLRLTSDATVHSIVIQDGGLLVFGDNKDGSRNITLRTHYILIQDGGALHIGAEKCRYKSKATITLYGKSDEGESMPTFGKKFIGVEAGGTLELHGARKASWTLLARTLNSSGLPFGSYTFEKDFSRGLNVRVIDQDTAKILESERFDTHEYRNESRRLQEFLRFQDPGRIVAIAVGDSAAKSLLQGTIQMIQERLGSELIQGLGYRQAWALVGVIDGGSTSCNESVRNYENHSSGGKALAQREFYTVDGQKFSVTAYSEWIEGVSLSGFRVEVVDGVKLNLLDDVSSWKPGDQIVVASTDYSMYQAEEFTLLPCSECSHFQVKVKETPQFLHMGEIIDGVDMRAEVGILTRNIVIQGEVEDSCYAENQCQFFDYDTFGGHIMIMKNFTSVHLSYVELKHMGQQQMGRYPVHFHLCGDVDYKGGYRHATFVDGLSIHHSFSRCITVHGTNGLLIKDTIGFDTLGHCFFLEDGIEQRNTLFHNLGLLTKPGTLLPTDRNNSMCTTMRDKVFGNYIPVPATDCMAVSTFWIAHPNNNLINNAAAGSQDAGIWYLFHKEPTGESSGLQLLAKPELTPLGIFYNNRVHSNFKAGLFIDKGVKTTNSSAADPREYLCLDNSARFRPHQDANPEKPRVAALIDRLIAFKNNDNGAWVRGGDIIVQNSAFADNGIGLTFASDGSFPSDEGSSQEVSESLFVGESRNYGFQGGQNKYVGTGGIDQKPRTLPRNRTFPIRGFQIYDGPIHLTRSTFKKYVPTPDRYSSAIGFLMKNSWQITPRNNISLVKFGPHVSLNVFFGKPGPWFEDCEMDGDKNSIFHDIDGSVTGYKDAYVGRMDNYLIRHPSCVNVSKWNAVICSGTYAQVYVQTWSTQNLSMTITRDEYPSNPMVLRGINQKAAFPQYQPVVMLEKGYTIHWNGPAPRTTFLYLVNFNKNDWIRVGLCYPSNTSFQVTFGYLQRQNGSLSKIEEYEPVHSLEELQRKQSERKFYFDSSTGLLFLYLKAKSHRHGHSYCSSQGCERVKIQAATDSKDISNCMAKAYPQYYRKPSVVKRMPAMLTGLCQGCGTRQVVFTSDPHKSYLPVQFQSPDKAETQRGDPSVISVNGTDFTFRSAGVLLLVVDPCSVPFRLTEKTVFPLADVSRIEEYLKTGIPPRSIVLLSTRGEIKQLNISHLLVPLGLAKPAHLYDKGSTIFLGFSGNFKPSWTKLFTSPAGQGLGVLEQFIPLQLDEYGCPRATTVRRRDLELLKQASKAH
Sequence of UniProt Q6UUV7 (Q6UUV7 whole entry, looked up): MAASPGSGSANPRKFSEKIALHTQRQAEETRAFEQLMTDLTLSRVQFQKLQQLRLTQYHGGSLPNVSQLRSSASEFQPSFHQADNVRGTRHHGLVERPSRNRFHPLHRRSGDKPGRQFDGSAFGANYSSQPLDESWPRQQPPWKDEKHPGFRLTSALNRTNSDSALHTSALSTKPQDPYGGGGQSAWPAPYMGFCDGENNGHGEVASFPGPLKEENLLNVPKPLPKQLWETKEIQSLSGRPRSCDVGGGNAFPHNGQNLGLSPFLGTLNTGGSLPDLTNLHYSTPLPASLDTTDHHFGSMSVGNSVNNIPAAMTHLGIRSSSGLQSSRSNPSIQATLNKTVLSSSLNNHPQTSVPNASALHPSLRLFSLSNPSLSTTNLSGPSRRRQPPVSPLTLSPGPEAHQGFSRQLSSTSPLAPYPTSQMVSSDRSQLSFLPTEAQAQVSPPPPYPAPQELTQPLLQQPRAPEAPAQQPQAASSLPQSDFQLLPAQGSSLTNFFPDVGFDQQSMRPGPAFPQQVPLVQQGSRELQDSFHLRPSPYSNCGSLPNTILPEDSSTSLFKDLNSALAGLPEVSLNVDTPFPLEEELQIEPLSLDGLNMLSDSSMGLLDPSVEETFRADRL
Sequence of UniProt P30305 (P30305 whole entry, looked up): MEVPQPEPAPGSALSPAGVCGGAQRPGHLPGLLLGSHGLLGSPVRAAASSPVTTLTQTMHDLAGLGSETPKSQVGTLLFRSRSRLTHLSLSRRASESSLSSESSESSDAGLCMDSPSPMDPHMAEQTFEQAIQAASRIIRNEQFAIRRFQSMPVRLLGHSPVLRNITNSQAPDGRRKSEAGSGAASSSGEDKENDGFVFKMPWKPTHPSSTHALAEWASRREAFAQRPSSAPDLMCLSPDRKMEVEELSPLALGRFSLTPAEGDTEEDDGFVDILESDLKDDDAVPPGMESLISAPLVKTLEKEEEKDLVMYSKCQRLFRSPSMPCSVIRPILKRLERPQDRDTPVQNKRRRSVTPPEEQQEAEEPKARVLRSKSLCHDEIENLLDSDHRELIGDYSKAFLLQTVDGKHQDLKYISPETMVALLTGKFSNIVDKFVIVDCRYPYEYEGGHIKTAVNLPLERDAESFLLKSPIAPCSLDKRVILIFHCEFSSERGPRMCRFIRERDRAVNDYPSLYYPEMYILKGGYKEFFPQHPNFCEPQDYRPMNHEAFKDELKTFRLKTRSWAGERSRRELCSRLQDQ
Sequence of UniProt O95273 (O95273 whole entry, looked up): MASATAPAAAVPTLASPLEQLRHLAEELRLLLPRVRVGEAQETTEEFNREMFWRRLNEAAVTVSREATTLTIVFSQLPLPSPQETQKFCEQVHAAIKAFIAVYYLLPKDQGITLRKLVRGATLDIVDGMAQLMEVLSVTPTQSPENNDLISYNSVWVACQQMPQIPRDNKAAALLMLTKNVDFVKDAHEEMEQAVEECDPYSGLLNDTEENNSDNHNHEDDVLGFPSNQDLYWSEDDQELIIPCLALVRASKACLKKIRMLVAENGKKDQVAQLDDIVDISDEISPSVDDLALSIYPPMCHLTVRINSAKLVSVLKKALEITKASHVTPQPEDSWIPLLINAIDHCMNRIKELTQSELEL
Sequence of UniProt O75956 (O75956 whole entry, looked up): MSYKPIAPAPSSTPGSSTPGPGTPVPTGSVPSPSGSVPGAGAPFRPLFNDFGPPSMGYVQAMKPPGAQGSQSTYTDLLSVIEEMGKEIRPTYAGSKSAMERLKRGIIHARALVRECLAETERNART
Sequence of UniProt P30281 (P30281 whole entry, looked up): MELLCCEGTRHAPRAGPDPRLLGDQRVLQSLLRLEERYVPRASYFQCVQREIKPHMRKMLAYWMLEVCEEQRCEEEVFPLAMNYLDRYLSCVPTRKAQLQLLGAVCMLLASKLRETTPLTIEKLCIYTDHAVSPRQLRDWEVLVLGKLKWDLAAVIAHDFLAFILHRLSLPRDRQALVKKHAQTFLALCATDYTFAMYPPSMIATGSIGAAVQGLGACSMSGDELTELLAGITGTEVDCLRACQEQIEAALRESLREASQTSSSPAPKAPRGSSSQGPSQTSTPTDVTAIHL

log2 fold change, inactive:
CCND3 (UniProt P30281) 0.092
CORO2A (UniProt Q92828) -0.255
CFAP58 (UniProt Q5T655) -0.046
CNRIP1 (UniProt Q96F85) 0.038
CLCN5 isoform 2 (UniProt P51795) -0.061
CARD9 (UniProt Q9H257) 0.085
CNOT4 isoform 9 (UniProt O95628) 0.036
CCNT2 (UniProt O60583) -0.219
CLASP2 (UniProt O75122) -0.344
CLN3 (UniProt Q13286) 0.028
CCDC82 (UniProt Q8N4S0) -0.021
CCNDBP1 (UniProt O95273) -0.197
CDC25B isoform 4 (UniProt P30305) -0.03
CCDC187, A0A1W2PQX5 -0.056
CEBPZOS (UniProt A8MTT3) 0.033
CREB3L2 (UniProt Q70SY1) -0.024
CEMIP2 (UniProt Q9UHN6) 0.179
CLN8 (UniProt Q9UBY8) 0.266
CDK2AP2 (UniProt O75956) -0.039
CRTC3 (UniProt Q6UUV7) -0.019
